Test [1] is described as follows: NCI Yeast Anticancer Drug Screen. Data for the rad50 strain (AID 155).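 Further: 0% = growth of vehicle-only cultures of the same strain.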 The settings on record: S. cerevisiae rad50 strain growth inhibition, hits give high values. The procedure, abridged:
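Cells are treated with compound, grown, and their growth is then scored against vehicle-only cultures of the same repair-deficient yeast strain.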

Test [2] can be described thus: NCI Yeast Anticancer Drug Screen. Data for the mec2-1 strain (AID 157). The settings on record: S. cerevisiae mec2-1 strain, hits give high values. The procedure, abridged: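 mec2-1 yeast strain, carrying an alteration in DNA damage repair or cell cycle control, was exposed to compounds; growth inhibition was measured relative to vehicle-treated controls.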
A short description of test [3]: NCI Yeast Anticancer Drug Screen. Data for the sgs1 mgt1 strain (AID 161).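 Further: 0% = growth of cultures given vehicle only.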 Particulars: S. cerevisiae sgs1 mgt1 strain, hits give high values. Summed up:
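Yeast cells carrying a defined DNA-repair defect were exposed to test compounds. Growth inhibition was measured relative to vehicle-treated controls.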

The nature of test [4]: NCI Yeast Anticancer Drug Screen. Data for the cln2 rad14 strain (AID 165).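 Further: 0% = growth equal to vehicle treated cultures.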 Particulars: S. cerevisiae cln2 rad14 strain, hits give high values. Summed up:
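Yeast carrying cln2 and rad14 alterations (cell cycle control and DNA damage repair) were exposed to compounds. Growth inhibition was measured against vehicle-treated controls.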

Test [5] is described as follows: NCI Yeast Anticancer Drug Screen. Data for the bub3 strain (AID 167). The settings on record: S. cerevisiae bub3 mutant strain, hits give high values. The procedure, abridged:
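Part of a panel of yeast mutants defective in DNA damage repair or cell cycle regulation. Each strain is grown with compound, and inhibition is calculated relative to solvent-treated cultures.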

The nature of test [6]: NCI Yeast Anticancer Drug Screen. Data for the mlh1 rad18 strain (AID 175). The settings on record: S. cerevisiae mlh1 rad18 strain growth inhibition, hits give high values. The procedure, abridged:
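Growth inhibition of the yeast strain was measured after compound exposure and expressed relative to vehicle-treated controls. The strain carries defined defects in DNA damage repair.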

[7] abbreviates: at 5.0 µM (retest, dose inferred, filed as 0.5).
The mark [8] stands for this setting: at 50.0 µM (retest, dose inferred, filed as 5.0).

Our source for the growth inhibition values is PubChem BioAssay (NCI).

The panel holds about 79,000 compounds, 15% with a hit somewhere; the sample as a whole holds those more often. Unmarked numbers belong to inactive results. Calls of active or inactive are those of the source. No stated cut-off is given here; in the data, active means growth inhibition above about 70%; inactive means the rest.

On to `CCC1CC[N-]CC1.CCC1CC[N-]CC1.N#C[S-].N#C[S-].[Cd]`, for which the growth inhibition in test [1] (setting [7]) was 26%; in test [1] (setting [8]), 85% (active); in test [2] (setting [7]) it was 16%; in test [2] (setting [8]), 56%; in test [3] (setting [7]), 11%; in test [3] (setting [8]), 71% (active). The growth inhibition is 4% in test [4] (setting [7]); 54% in test [4] (setting [8]); 5% in test [5] (setting [7]); 42% in test [5] (setting [8]); -16% in test [6] (setting [7]); 57% in test [6] (setting [8]).

For the compound `O=[N+]([O-])/C=C/c1ccc([N+](=O)[O-])cc1`, the growth inhibition in test [1] (setting [7]) is 96% (active); in test [1] (setting [8]), 99% (active); in test [2] (setting [7]), 81% (active); in test [2] (setting [8]), 100% (active); in test [3] (setting [7]), 99% (active); in test [3] (setting [8]), 100% (active). Moreover, the growth inhibition in test [4] (setting [7]) is 31%; in test [4] (setting [8]), 99% (active); in test [5] (setting [7]) it was 94% (active); in test [5] (setting [8]), 100% (active); in test [6] (setting [7]), 15%; in test [6] (setting [8]), 99% (active).

For `[Cl][Sn]([c]1ccccc1)([c]1ccccc1)[c]1ccccc1`, the growth inhibition in test [1] (setting [7]) was 99% (active); in test [1] (setting [8]) it was 98% (active); in test [2] (setting [7]), 99% (active); in test [2] (setting [8]) it was 99% (active); in test [3] (setting [7]) it was 100% (active); in test [3] (setting [8]), 99% (active). For the same compound, the growth inhibition in test [4] (setting [7]) is 99% (active); in test [4] (setting [8]) it was 99% (active); in test [5] (setting [7]), 100% (active); in test [5] (setting [8]) it was 99% (active); in test [6] (setting [7]), 99% (active); in test [6] (setting [8]) it was 98% (active).

Consider `O=C1c2ccccc2C[CH]1[Hg][Cl]` (centres undefined), for which the growth inhibition in test [1] (setting [7]) was 99% (active); in test [1] (setting [8]), 99% (active); in test [1] (at 50.0 µM) it was 99.2% (active); in test [3] (setting [7]), 100% (active); in test [3] (setting [8]) it was 99% (active); in test [3] (at 50.0 µM), 99.3% (active). Also, the growth inhibition in test [4] (setting [7]) was 99% (active); in test [4] (setting [8]) it was 99% (active); in test [4] (at 50.0 µM), 96.2% (active); in test [5] (setting [7]) it was 99% (active); in test [5] (setting [8]), 99% (active); in test [5] (at 50.0 µM), 98.7% (active). Besides, the growth inhibition in test [6] (setting [7]) was 99% (active); in test [6] (setting [8]), 99% (active); in test [6] (at 50.0 µM), 99.3% (active).

For `CNC1C(O)CC(OC2C/C=C(\C)C/C(C)=C/C=C/CCC(C)CNC(=O)/C=C/C=C/C2C)OC1C` (centres undefined), the growth inhibition in test [1] (setting [7]) was -6%; in test [1] (setting [8]) it was 99% (active); in test [1] (at 50.0 µM), 14.4%; in test [3] (setting [7]), 31%; in test [3] (setting [8]) it was 100% (active); in test [3] (at 50.0 µM), 98.3% (active). Further, the growth inhibition in test [4] (setting [7]) was -14%; in test [4] (setting [8]), 99% (active); in test [4] (at 50.0 µM), 99.2% (active); in test [5] (setting [7]), 20%; in test [5] (setting [8]), 100% (active); in test [5] (at 50.0 µM) it was 99.5% (active). The growth inhibition was 18% in test [6] (setting [7]), 100% (active) in test [6] (setting [8]) and 99.1% (active) in test [6] (at 50.0 µM).

On to `C/C(=N\NC(=S)N1CC2CCC(CC2)C1)c1nccs1`, for which the growth inhibition is 89% (active) in test [1] (setting [7]); 98% (active) in test [1] (setting [8]); 77% (active) in test [2] (setting [7]); 99% (active) in test [2] (setting [8]); 92% (active) in test [3] (setting [7]); 99% (active) in test [3] (setting [8]). In addition, the growth inhibition is 87% (active) in test [3] (at 50.0 µM); 86% (active) in test [4] (setting [7]); 98% (active) in test [4] (setting [8]); 87.2% (active) in test [4] (at 50.0 µM); 95% (active) in test [5] (setting [7]); 99% (active) in test [5] (setting [8]). In addition, the growth inhibition was 86.5% (active) in test [5] (at 50.0 µM), 95% (active) in test [6] (setting [7]) and 98% (active) in test [6] (setting [8]).

On to `NS(=O)(=O)CCl.[Hg]`, for which the growth inhibition is 13% in test [1] (setting [7]); 99% (active) in test [1] (setting [8]); 17% in test [2] (setting [7]); 100% (active) in test [2] (setting [8]); 15% in test [3] (setting [7]); 100% (active) in test [3] (setting [8]). For the same compound, the growth inhibition in test [4] (setting [7]) is 3%; in test [4] (setting [8]), 98% (active); in test [5] (setting [7]), 2%; in test [5] (setting [8]), 99% (active); in test [6] (setting [7]), -16%; in test [6] (setting [8]), 93% (active).

In the case of `C[C@]12CCCC[C@@H]1CC[C@@H]1[C@@H]2C(=O)C[C@@]2(C)[C@H]1CC[C@]2(C)O`, the growth inhibition is 6% in test [1] (setting [7]); 97% (active) in test [1] (setting [8]); 60.4% in test [1] (at 50.0 µM); 0% in test [3] (setting [7]); 99% (active) in test [3] (setting [8]); 50.3% in test [3] (at 50.0 µM). The growth inhibition in test [4] (setting [7]) is 0%; in test [4] (setting [8]), 97% (active); in test [4] (at 50.0 µM), 20.6%; in test [5] (setting [7]) it was -4%; in test [5] (setting [8]) it was 80% (active); in test [5] (at 50.0 µM), 53%. For the same compound, the growth inhibition in test [6] (setting [7]) was 30%; in test [6] (setting [8]), 99% (active); in test [6] (at 50.0 µM) it was 98% (active).

Consider `CCC(CC)COC(=O)CI`, for which the growth inhibition in test [1] (setting [7]) was 33%; in test [1] (setting [8]), 97% (active); in test [2] (setting [7]), 19%; in test [2] (setting [8]), 79% (active); in test [3] (setting [7]), 28%; in test [3] (setting [8]) it was 99% (active). Moreover, the growth inhibition in test [4] (setting [7]) is 15%; in test [4] (setting [8]) it was 40%; in test [5] (setting [7]) it was 50%; in test [5] (setting [8]) it was 86% (active); in test [6] (setting [7]), -20%; in test [6] (setting [8]) it was 87% (active).

For the compound `O=[N+]([O-])/C=C/c1cccc([N+](=O)[O-])c1`, the growth inhibition was 98% (active) in test [1] (setting [7]); 99% (active) in test [1] (setting [8]); 99% (active) in test [2] (setting [7]); 100% (active) in test [2] (setting [8]); 100% (active) in test [3] (setting [7]); 100% (active) in test [3] (setting [8]). In addition, the growth inhibition in test [4] (setting [7]) is 35%; in test [4] (setting [8]) it was 99% (active); in test [5] (setting [7]), 97% (active); in test [5] (setting [8]), 100% (active); in test [6] (setting [7]), -9%; in test [6] (setting [8]) it was 99% (active).

On to `O=[N+]([O-])c1cc(Cl)c(Cl)cc1[N+](=O)[O-]`, for which the growth inhibition in test [1] (setting [7]) is 83% (active); in test [1] (setting [8]) it was 99% (active); in test [2] (setting [7]) it was 16%; in test [2] (setting [8]), 99% (active); in test [3] (setting [7]) it was 41%; in test [3] (setting [8]), 100% (active). In addition, the growth inhibition in test [4] (setting [7]) is -2%; in test [4] (setting [8]), 99% (active); in test [5] (setting [7]) it was 14%; in test [5] (setting [8]) it was 99% (active); in test [6] (setting [7]) it was -11%; in test [6] (setting [8]), 98% (active).

Turning to `CC(=O)OC1CC[C@@]2(C)C(=CC[C@@H]3[C@@H]2CC[C@]2(C)C(OC(C)=O)[C@H](n4ccnc4)C[C@@H]32)C1` (some centres undefined), the growth inhibition is 22% in test [1] (setting [7]); 84% (active) in test [1] (setting [8]); 71.8% (active) in test [1] (at 50.0 µM); 14% in test [3] (setting [7]); 78% (active) in test [3] (setting [8]); 75.2% (active) in test [3] (at 50.0 µM). The growth inhibition in test [4] (setting [7]) was 9%; in test [4] (setting [8]) it was 58%; in test [4] (at 50.0 µM), 69.9%; in test [5] (setting [7]) it was -43%; in test [5] (setting [8]), 74% (active); in test [5] (at 50.0 µM), 77% (active). The figures for the growth inhibition in test [6] (setting [7]), in test [6] (setting [8]) and in test [6] (at 50.0 µM) were 17%, 56% and 91.2% (active), respectively.
